Experimental findings from the antibiotic and cytotoxicity screens of Wong et al. (2023) are described below.

Molecules are shown by their SMILES. Among all 39,000 compounds or so, about 1,500 (3.8%) were called active. For the sample, actives were picked, then their nearest neighbours and some compounds at random.

For this assay, the system named is HSkMC (human skeletal muscle cells). In words: cytotoxicity call (relative viability < 0.9). To be noted: 10 µM.
As for `COc1ccc2c3c([nH]c2c1)[C@H](CO)N(C[C@]13CCN(CC1)C(=O)c1cnccn1)C(=O)c1cnccn1`, the cytotoxicity call was “inactive”.
As for `C[C@@H]1CCCCO[C@@H](CN(C)S(=O)(=O)c2ccccc2)[C@H](C)CN([C@@H](C)CO)C(=O)c2cc(NS(C)(=O)=O)ccc2O1`, the cytotoxicity call was “inactive”.
As for `C[C@@H]1CCCCO[C@H](CN(C)Cc2ccc3c(c2)OCO3)[C@H](C)CN([C@@H](C)CO)C(=O)c2cc(NC(=O)Nc3ccc(C(F)(F)F)cc3)ccc2O1`, the entry is “active”; as for `C[C@H](CO)N1C[C@H](C)[C@@H](CN(C)S(=O)(=O)c2cn(C)cn2)Oc2c(NC(=O)C3CCOCC3)cccc2C1=O`, “inactive”.
Regarding `C[C@@H]1CN([C@@H](C)CO)C(=O)Cc2cc(NC(=O)Nc3cccc4ccccc34)ccc2O[C@H]1CN(C)C(=O)Nc1ccc(C(F)(F)F)cc1`, the cytotoxicity call was “inactive”.
To `C[C@H](CO)N1C[C@H](C)[C@@H](CN(C)Cc2ccccc2)OCCCC[C@H](C)Oc2ccc(NC(=O)Nc3cccc4ccccc34)cc2C1=O` belongs “active”.
Turning to `COC(=O)CSc1nc(=O)c(C)n[nH]1`, the cytotoxicity call was “inactive”.
As for `O=C(C[C@H]1CC[C@H](NS(=O)(=O)c2ccccc2)[C@H](CO)O1)NCc1ccncn1`, the entry is “inactive”; as for `CN1CCN(C)C1=O`, “inactive”.
As for `Cc1noc(C)c1NC(=O)N(C)C[C@@H]1OCCCC[C@@H](C)Oc2ccc(NC(=O)Nc3ccccc3)cc2C(=O)N([C@@H](C)CO)C[C@@H]1C`, the entry is “inactive”; as for `C[C@@H]1CCCCO[C@@H](CN(C)Cc2ccc(C(F)(F)F)cc2)[C@@H](C)CN([C@@H](C)CO)C(=O)c2cc(NC(=O)Nc3ccc4c(c3)OCO4)ccc2O1`, “inactive”.
Take `C[C@H](CO)N1C[C@H](C)[C@H](CN(C)C(=O)Nc2ccc3c(c2)OCO3)Oc2ccc(NC(=O)Nc3ccc(C(F)(F)F)cc3)cc2C1=O`: the cytotoxicity call was “inactive”.
As for `C[C@@H]1CN([C@H](C)CO)S(=O)(=O)c2ccc(-c3ccncc3)cc2O[C@@H]1CN(C)S(=O)(=O)c1ccccc1F`, the entry is “inactive”; as for `C[C@@H]1CCCCO[C@H](CN(C)C(=O)Nc2ccc(C(F)(F)F)cc2)[C@@H](C)CN([C@@H](C)CO)C(=O)c2cc(NC(=O)CCC(F)(F)F)ccc2O1`, “inactive”; as for `C[C@H](CO)N1C[C@H](C)[C@H](CN(C)S(C)(=O)=O)OCCCC[C@H](C)Oc2ccc(NC(=O)CCCN(C)C)cc2C1=O`, “inactive”.
In the case of `C[C@H](CO)N1C[C@H](C)[C@H](CN(C)C(=O)C2CCCCC2)OCCCC[C@H](C)Oc2ccc(NS(=O)(=O)c3ccc(Cl)cc3)cc2C1=O`, the cytotoxicity call was “inactive”.
As to `C[C@@H]1CCCCO[C@H](CN(C)Cc2ccc(C(F)(F)F)cc2)[C@H](C)CN([C@@H](C)CO)C(=O)c2cc(NC(=O)NC3CCCCC3)ccc2O1`, the cytotoxicity call was “active”.
For the molecule `O=C(C[C@@H]1C=C[C@@H](NS(=O)(=O)c2ccccc2F)[C@@H](CO)O1)NCCCN1CCOCC1`, the cytotoxicity call is “inactive”.
As for `C[C@H]1CN([C@@H](C)CO)C(=O)c2cc(NS(C)(=O)=O)ccc2O[C@@H]1CN(C)S(=O)(=O)c1ccc(Cl)cc1`, the entry is “inactive”.
To `C[C@H](CO)N1C[C@H](C)[C@@H](CN(C)Cc2ccc(Cl)c(Cl)c2)Oc2ccc(NC(=O)NC3CCCCC3)cc2CC1=O` belongs “inactive”; to `C[C@H]1CCCCO[C@@H](CN(C)C(=O)Cc2ccccc2)[C@@H](C)CN([C@@H](C)CO)C(=O)c2cc(NS(=O)(=O)c3cccs3)ccc2O1`, “inactive”.
For `C[C@H]1CN([C@@H](C)CO)C(=O)c2cccc(NC(=O)C3CCOCC3)c2O[C@H]1CN(C)S(=O)(=O)c1cn(C)cn1`, the cytotoxicity call is “inactive”.
To `CCC(=O)Nc1ccc2c(c1)OC[C@@H](C)N(C(=O)CN1CCOCC1)C[C@H](C)[C@@H](OC)CN(C)C2=O` belongs “inactive”; to `CCOC(=O)c1c(CN2CCN(c3ccc(C)cc3)CC2)n(-c2ccccc2)c2cc(Br)c(OC)cc12`, “inactive”; to `Cn1c(=O)c(F)c(Nc2ccc(I)cc2F)c2c(=O)n(C[C@@H](O)CO)cnc21`, “active”.
As for `C[C@H]1CCCCO[C@H](CN(C)C(=O)Cc2ccccc2)[C@@H](C)CN([C@@H](C)CO)C(=O)c2cc(NS(=O)(=O)c3ccc(Cl)cc3)ccc2O1`, the cytotoxicity call is “active”.
To `COc1ccccc1S(=O)(=O)N(C)C[C@@H]1OCc2cn(nn2)CCCC(=O)N([C@@H](C)CO)C[C@@H]1C` belongs “inactive”.
As for `COc1cccc(C#Cc2ccc3c(c2)O[C@@H](CN(C)C(=O)c2ccccn2)[C@H](C)CN([C@H](C)CO)S3(=O)=O)c1`, the entry is “inactive”; as for `CC(C)Nc1ncnc(N)c1[N+](=O)[O-]`, “inactive”; as for `COc1ccc(S(=O)(=O)N(C)C[C@@H]2Oc3ccc(NS(=O)(=O)c4cccs4)cc3C(=O)N([C@@H](C)CO)C[C@@H]2C)cc1`, “inactive”.
As for `C[C@@H]1CN([C@H](C)CO)C(=O)c2cccc(NC(=O)Nc3ccc(C(F)(F)F)cc3)c2O[C@@H]1CN(C)Cc1ccccc1`, the cytotoxicity call is “inactive”.
Regarding `C[C@H](CO)N1C[C@H](C)[C@H](CN(C)Cc2ccc(F)cc2)Oc2ncc(C#Cc3cccnc3)cc2C1=O`, the cytotoxicity call was “inactive”.
With `COc1ccc(NC(=O)Nc2ccc3c(c2)C(=O)N([C@@H](C)CO)C[C@H](C)[C@@H](CN(C)Cc2ccc(-c4ccccc4)cc2)O3)cc1`, the cytotoxicity call was “active”.
Turning to `C[C@H](CO)N1C[C@H](C)[C@@H](CN(C)Cc2ccc(C(F)(F)F)cc2)Oc2ccc(NC(=O)Nc3ccc(C(F)(F)F)cc3)cc2CC1=O`, the cytotoxicity call was “active”.
To `O=C(NCC(F)(F)F)c1cc2c(c(-c3cccc(-c4ccccc4F)c3)n1)[C@@H](CCO)N(C(=O)CC1CC1)C2` belongs “active”.
`COc1ccc([Si](C)(C)[C@H]2[C@H](CCO)O[C@@]3(C(=O)N(Cc4ccccc4)c4ccc(N5C(=O)c6cccc7cccc5c67)cc43)[C@@H]2C)cc1`: the cytotoxicity call is “inactive”.
To `C[C@H](CO)N1C[C@H](C)[C@H](CN(C)Cc2ccc(Cl)c(Cl)c2)OCCCC[C@H](C)Oc2ccc(NS(=O)(=O)c3ccc(F)cc3)cc2C1=O` belongs “active”; to `Cc1ccc(S(=O)(=O)Nc2ccc3c(c2)C(=O)N([C@H](C)CO)C[C@H](C)[C@H](CN(C)Cc2ccncc2)OCCCC[C@H](C)O3)cc1`, “inactive”.
As for `CN1C(=O)c2cc(NC(=O)c3cnccn3)ccc2OC[C@H]2O[C@@H](CC(=O)N[C@@H]3CCN(Cc4ccccc4)C3)CC[C@@H]21`, the entry is “inactive”.
In the case of `C[C@H](CO)N1C[C@H](C)[C@H](CN(C)Cc2ccc(Cl)c(Cl)c2)Oc2ccc(NS(=O)(=O)c3ccc(Cl)cc3)cc2CC1=O`, the cytotoxicity call was “active”.
To `O=C(N[C@H]1CC[C@@H](CCNS(=O)(=O)c2ccc(F)cc2)O[C@H]1CO)C1CC1` belongs “inactive”.
Turning to `C[C@H](CO)N1C[C@H](C)[C@@H](CN(C)Cc2ccc(-c3ccccc3)cc2)Oc2ccc(NS(=O)(=O)c3cccs3)cc2CC1=O`, the cytotoxicity call is “inactive”.
To `CNC(=O)c1cccc(S(N)(=O)=O)c1` belongs “inactive”.
As to `C[C@H]1CN([C@@H](C)CO)C(=O)Cc2cc(NC(=O)Nc3cccc4ccccc34)ccc2O[C@@H]1CN(C)Cc1ccc(-c2ccccc2)cc1`, the cytotoxicity call is “active”.
As for `Cc1ccc(S(=O)(=O)N(C)C[C@@H]2Oc3ccc(NS(C)(=O)=O)cc3C(=O)N([C@@H](C)CO)C[C@@H]2C)cc1`, the entry is “inactive”.
As for `Cn1c(-c2ccccc2)c[nH]c1=S`, the entry is “inactive”; as for `C[C@@H]1CN([C@H](C)CO)C(=O)c2cc(NC(=O)Nc3cccc4ccccc34)ccc2O[C@H]1CN(C)Cc1ccc(C(=O)O)cc1`, “inactive”.
Consider `CN1CCN(C(=O)C[C@@H]2CC[C@@H]3[C@H](COc4ccc(NC(=O)C5CCCCC5)cc4C(=O)N3C)O2)CC1`, for which the cytotoxicity call was “inactive”.
In the case of `C[C@@H]1CN([C@H](C)CO)C(=O)c2cccc(NC(=O)c3nc4ccccc4s3)c2O[C@H]1CN(C)C(=O)Nc1cccc2ccccc12`, the cytotoxicity call was “inactive”.
For `COc1ccccc1CN(C)C[C@@H]1OCc2ccccc2-c2c(n(C)c3ccccc23)C(=O)N([C@H](C)CO)C[C@H]1C`, the cytotoxicity call is “inactive”.
As for `COc1ccc(-c2cnc3c(c2)C(=O)N([C@H](C)CO)C[C@H](C)[C@H](CN(C)C(=O)Cc2ccncc2)O3)cc1`, the entry is “inactive”; as for `C[C@H]1CN([C@@H](C)CO)C(=O)c2cccc(NC(=O)Nc3cccc4ccccc34)c2O[C@H]1CN(C)C(=O)Nc1ccccc1`, “inactive”; as for `O=C(C[C@@H]1CC[C@@H]2[C@H](COC[C@H](O)CN2S(=O)(=O)c2ccccc2)O1)NCc1ccncn1`, “inactive”.
As for `C[C@@H]1CN([C@H](C)CO)C(=O)c2cccc(NC(=O)c3ccc(-c4nccs4)cc3)c2O[C@H]1CN(C)C(=O)Nc1ccccc1`, the entry is “inactive”; as for `COc1cccc(NC(=O)N(C)C[C@H]2Oc3ncc(C#Cc4cccnc4)cc3C(=O)N([C@@H](C)CO)C[C@@H]2C)c1`, “inactive”; as for `C[C@H]1CN([C@@H](C)CO)C(=O)c2cccc(NC(=O)Nc3cccc4ccccc34)c2O[C@@H]1CN(C)S(=O)(=O)c1ccc(Cl)cc1`, “inactive”.
For the molecule `Cc1ccc(S(=O)(=O)Nc2ccc3c(c2)CC(=O)N([C@H](C)CO)C[C@H](C)[C@H](CN(C)Cc2ccc(C(F)(F)F)cc2)O3)cc1`, the cytotoxicity call was “active”.
As for `C[C@H]1CN([C@@H](C)CO)S(=O)(=O)c2ccc(C#Cc3cccc(F)c3)cc2O[C@@H]1CN(C)C(=O)CN1CCOCC1`, the entry is “inactive”.
As for `C[C@H]1CN([C@@H](C)CO)C(=O)Cc2cc(NS(=O)(=O)c3ccc(Cl)cc3)ccc2O[C@@H]1CN(C)Cc1ccc(C(F)(F)F)cc1`, the entry is “active”; as for `C[C@@H]1CN([C@@H](C)CO)C(=O)Cc2cc(NC(=O)Nc3ccc(C(F)(F)F)cc3)ccc2O[C@H]1CN(C)C(=O)Nc1ccc(C(F)(F)F)cc1`, “inactive”.
For the molecule `CO[C@H]1CN(C)C(=O)c2ccc(NC(=O)C3CCOCC3)cc2OC[C@H](C)N(Cc2cccnc2)C[C@@H]1C`, the cytotoxicity call is “inactive”.
